The list is not random: actives were taken first. Their share in the collection is about 1.6%.
KCNQ2 block: blocks the rat KCNQ2 potassium channel; CHO-K1 KCNQ2, FluxOR thallium flux, 20 min; stronger effect = lower value; O88943; B-score at 10 µM; 1.1% of 310,000 active;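 active = fluorescence ratio B-score at most minus 3 library SDs, with starting brightness B-score within 2 library SDs, cut at about -5.5 in these data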
Target sequence (O88943 whole entry, looked up): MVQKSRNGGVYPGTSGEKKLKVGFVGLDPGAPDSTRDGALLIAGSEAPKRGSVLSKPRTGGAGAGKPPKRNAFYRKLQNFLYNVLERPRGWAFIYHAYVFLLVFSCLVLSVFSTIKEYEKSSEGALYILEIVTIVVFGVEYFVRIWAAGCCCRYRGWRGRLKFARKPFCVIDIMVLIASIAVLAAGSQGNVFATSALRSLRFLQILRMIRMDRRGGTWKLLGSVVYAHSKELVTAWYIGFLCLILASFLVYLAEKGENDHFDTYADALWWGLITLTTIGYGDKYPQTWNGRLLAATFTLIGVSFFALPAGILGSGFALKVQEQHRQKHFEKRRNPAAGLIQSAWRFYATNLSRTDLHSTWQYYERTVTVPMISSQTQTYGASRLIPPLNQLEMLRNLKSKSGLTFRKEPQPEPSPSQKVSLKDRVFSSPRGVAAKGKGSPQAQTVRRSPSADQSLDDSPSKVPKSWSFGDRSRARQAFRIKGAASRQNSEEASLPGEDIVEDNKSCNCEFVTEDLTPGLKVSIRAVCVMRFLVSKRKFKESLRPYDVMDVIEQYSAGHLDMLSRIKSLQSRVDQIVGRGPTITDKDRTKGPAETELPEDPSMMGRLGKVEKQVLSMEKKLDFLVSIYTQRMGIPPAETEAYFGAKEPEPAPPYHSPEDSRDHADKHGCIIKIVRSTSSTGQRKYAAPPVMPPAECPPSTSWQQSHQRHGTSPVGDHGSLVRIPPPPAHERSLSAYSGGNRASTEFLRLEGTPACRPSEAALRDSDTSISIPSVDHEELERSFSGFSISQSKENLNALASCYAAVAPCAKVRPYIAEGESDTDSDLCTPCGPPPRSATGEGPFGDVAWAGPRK
KCNQ2 pot: potentiators of rat KCNQ2 potassium channel; O88943; 0.54% of 310,000 active; B-score at 10 µM; AID 2239; CHO-K1 KCNQ2, FluxOR thallium flux fluorescence; stronger effect = higher value;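 active = fluorescence ratio B-score at least 3 SD of library B-scores, with initial fluorescence B-score within 3 of them, cut at about 5.3 in these data; same plate scores as AID 2156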;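 also: B-score of peak minus minimum over baseline fluorescence ratio after K+ and Tl+ stimulus; positive B-score means potentiation of KCNQ2 with more thallium influx and brighter signal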
Large screens that a line does not name were inactive.

CCCn1c2ccccc2c2cnn(CC(=O)NC3CCCCC3)c(=O)c21	none
CN1CCN(c2nc(-c3cccnc3)nc3ccccc23)CC1	none
COc1ccc(N2CC(C(=O)NCc3n[nH]c(=O)c4ccccc34)CC2=O)cc1 (centres undefined)	none
Cc1ccc(NC(=O)C(Cc2ccccc2)n2cccc2)cc1 (centres undefined)	none (no result: KCNQ2 pot)
CCc1ccccc1NC(=S)Nn1cnnc1	none
O=C(CNCc1ccccc1)Nc1cccc(Cl)c1Cl	KCNQ2 block -6.02
O=C(NCc1ccc(F)cc1)c1c2c(nc3ccccc13)CCN(Cc1ccccc1)C2	none (no result: KCNQ2 pot)
CCN(C(=O)CSc1ncnc2sc(C)c(C)c12)C1CCS(=O)(=O)C1 (centres undefined)	none (no result: KCNQ2 pot)
CSc1ccc(/C=N/S(=O)(=O)c2ccccc2)cc1	none
CC(C)CSC1=NSC2=NC(=O)/C(=C\c3cccs3)C(=N)N12	KCNQ2 pot 7.4
O=Cc1[nH]c2ccccc2c1N(C(=O)CCl)c1ccc([N+](=O)[O-])cc1	KCNQ2 block -12
COc1ccc(-c2nnc(SC(C)C(=O)NCc3ccc4c(c3)OCO4)n2Cc2ccco2)cc1 (centres undefined)	KCNQ2 block -8.25
CN1CCN(Cc2cccc(Oc3ccccc3)c2)CC1	none
CC(NC(=O)CCSCc1ccccc1F)c1ccccc1 (centres undefined)	none (no result: KCNQ2 pot)
COc1ccc2ccccc2c1C1CC(=O)N2CN(C)CSC2=C1C#N (centres undefined)	KCNQ2 block -6.9
O=C(NC1=C(Nc2ccc(Cl)cc2)C(=O)c2ccccc2C1=O)c1ccccc1	none (no result: KCNQ2 pot)
COc1ccccc1NC(=O)CN(Cc1ccco1)C(=O)c1cc2ccccc2o1	KCNQ2 block -7.64
O=C(NC(NC1CCS(=O)(=O)C1)C(=O)c1cccs1)c1ccccc1 (centres undefined)	none (no result: KCNQ2 pot)
O=C(NCc1ccccc1)NC1(C(=O)N2CCN3CCCC3C2)CCCCC1 (centres undefined)	none
Cc1c(CCOC(=O)c2ccccc2)sc[n+]1CC(=O)c1ccc(Br)cc1	none (no result: KCNQ2 pot)
C=CCn1c(CCCNC(=O)C(C)(C)C)nc2ccccc21	none
N#Cc1c(-c2ccc(C(F)(F)F)cc2)cc(-c2ccccc2)[nH]c1=S	KCNQ2 pot 5.4
CN(Cc1ccc(F)cc1)C(=O)C(c1ccccc1)c1ccccc1	none (no result: KCNQ2 pot)
O=C(NCC(c1ccco1)N1CCc2ccccc2C1)c1cccc([N+](=O)[O-])c1 (centres undefined)	none (no result: KCNQ2 pot)
Cc1nn(C(C)(C)C)c(OC(=O)c2cccs2)c1Sc1ccccc1	KCNQ2 block -8
CC(=O)N1CCSc2ccc(S(=O)(=O)Nc3cccc(C)c3)cc21	none
Fc1ccc(C(c2nnnn2C2CCCC2)N(Cc2ccco2)CC2CCCO2)cc1 (centres undefined)	none (no result: KCNQ2 pot)
Cc1ccc(CNC(=O)CCc2cn(C)c3ccccc23)cc1	none
C/C(CC(=O)Nc1cccc(C(F)(F)F)c1)=N\NC(=O)c1cnccn1	none
CN1CCN(c2ccc(Cl)cc2NC(=O)/C=C/c2ccc(F)cc2)CC1	KCNQ2 block -5.6
COc1ccc(/C(C)=N/Nc2cccc(C(=O)O)c2)cc1OC	none (no result: KCNQ2 pot)
Cc1ccc2[nH]c(C(=O)N3CCN(C(c4ccccc4)c4ccccc4)CC3)cc2c1	KCNQ2 block -5.8
CCc1c(C)nc(N2CCN(c3ccc(Cl)cc3)CC2)[nH]c1=O	none
NC(N)=N/N=C/c1ccc(OCc2ccccc2)c(OCc2ccccc2)c1	none (no result: KCNQ2 pot)
COc1ccc(C(CNC(=O)c2oc3ccc(Br)cc3c2C)N2CCCCC2)cc1 (centres undefined)	KCNQ2 block -6.22
Cc1ccc(NC(=O)N(Cc2ccco2)Cc2cc3cc(C)cc(C)c3nc2Cl)cc1	KCNQ2 block -6.78
O=C(c1cccs1)N1CCN(c2nnc(-c3ccccc3)c3ccccc23)CC1	KCNQ2 block -5.93
Oc1ccc(O)c(Cc2nc3ccccc3s2)c1	KCNQ2 block -5.6
COc1ccc(-c2[nH]ncc2/C=N\NC(=O)c2ccc(Br)o2)cc1OC	none
Cc1nc2scc(-c3ccccc3)c2c(=O)n1/N=C/c1ccco1	KCNQ2 block -6.4
Cn1c(=O)c([N+](=O)[O-])c(-n2ccnc2)c2ccccc21	KCNQ2 block -6
C=C(C(=O)Nc1ccccc1)c1ccc(C)cc1	none
CCNc1nc(OC)nc(SCC(=O)Nc2ccccc2)n1	none
O=C(/C=C/c1cn(-c2ccccc2)nc1-c1cccnc1)N1CCCCC1	none (no result: KCNQ2 pot)
CCN(c1ccccc1)S(=O)(=O)c1cc(C(=O)Nc2ccccc2Cl)ccc1F	KCNQ2 block -6
Clc1nnc(NN=C2CCCC2)c2ccccc12	KCNQ2 pot 9.46
COc1ccc(-c2cc(-c3cc(C)ccc3O)[nH]n2)cc1	none
CC(C)CNC(=S)N1CCN(C(c2ccccc2)c2ccccc2)CC1	KCNQ2 block -5.9
O=C(COC(=O)c1ncc(Cl)c(Cl)c1Cl)Nc1cccnc1Cl	none (no result: KCNQ2 pot)
CN(C)CCCNC(=O)c1ccccn1	none
Cc1nc(C/C(=N\N)c2ccc(O)cc2O)cs1	none (no result: KCNQ2 pot)
NC(=S)N/N=C1\CCSc2ccc(Cl)cc21	none
CCc1ccccc1N(C(=O)c1ccco1)C(C(=O)NC1CCCC1)c1cccnc1 (centres undefined)	none (no result: KCNQ2 pot)
c1ccc(-c2ccc3c(c2)c2c4n3CCN=C4CCC2)cc1	KCNQ2 block -7.5
COc1cccc(-n2c(SCc3cc(=O)oc4cc(O)c(O)cc34)nc3ccccc3c2=O)c1	KCNQ2 block -6.1
COc1cc2c(cc1OC)CN(C(=O)c1oc3ccccc3c1C)CC2	none (no result: KCNQ2 pot)
O=C(NCCC(=O)N1CCCC(C(F)(F)F)C1)c1ccccc1Cl (centres undefined)	none (no result: KCNQ2 pot)
N#CCCOC1(C#CCN2CCCC2)CCCCC1	none (no result: KCNQ2 pot)
O=C(CSCc1ccc(F)cc1)NCc1ccc2c(c1)OCO2	none (no result: KCNQ2 pot)
Cc1c(Cl)ccc2c(C(=O)NCCN3CCCCC3)cc(-c3ccccn3)nc12	none (no result: KCNQ2 pot)
CC(C)CC(NC(=O)OC(C)(C)C)C(=O)O (centres undefined)	none (no result: KCNQ2 pot)
COc1ccc(OCC(=O)N2CCc3ccccc3C2)cc1	none (no result: KCNQ2 pot)
CC(=O)c1ccc(N(C(=O)CNC(=O)c2ccco2)C(C(=O)NC2CCCC2)c2ccncc2)cc1 (centres undefined)	none (no result: KCNQ2 pot)
O=C(CSc1nc2ccccc2c(=O)n1NC(=O)Cc1ccccc1)NCc1ccccc1	none
Cc1cccc(NC(=O)CCCNC(=O)c2ccc(Cl)cc2)n1	none
CCc1nc2ccccc2c(C(=O)OCCN2C(=O)c3ccccc3C2=O)c1C	KCNQ2 block -9.6
COc1ccc(CNC(=O)c2oc3ccc(S(=O)(=O)N4CCOCC4)cc3c2C)cc1	none
O=S(=O)(c1ccc(Br)cc1)c1nc(-c2ccccc2)oc1NCCN1CCOCC1	none
O=S(=O)(c1ccc(OC(F)(F)F)cc1)N1CCCC(c2ccccc2)C1 (centres undefined)	KCNQ2 block -5.7
Cc1ccc(S(=O)(=O)Nc2ccc(C(=O)NCCCN3CCOCC3)cc2)cc1[N+](=O)[O-]	none
CC(C)Cc1nnc(NC(=O)CCC(=O)N2CC(C)CC(C)C2)s1 (centres undefined)	none
Cc1nc(C(=O)N2CCc3c([nH]c4ccccc34)C2c2cc(F)ccc2F)cs1 (centres undefined)	none (no result: KCNQ2 pot)

Assay outcomes deposited in PubChem by Johns Hopkins Ion Channel Center.
